# “And” between values parts separate entries of the source, which are not always exact repeats. Identical values can stand only once. Records with an inconclusive call do not appear. Values without a mark were called inactive. The source made the active and inactive calls. Calls follow the shape of the dose curve; as a rule, active = well fitted cell-killing curve with a large enough effect; inconclusive = small, poorly fitted or top-dose-only effect, or effect the other way; inactive = no such curve, though single readings can be large or run the other way.
# Assay: Viability qHTS for spleen associated tyrosine kinase inhibitor (SYKi) naive MV4-11 cells (AID 1963823); also: nearly all actives have a fitted effect of over 40% in size
# Settings: MV4-11 AML viability, CellTiter-Glo luminescence, 72 h; series mostly up to 45 µM; viability (% of control): at the top concentration
# In short: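 CellTiter-Glo luminescence, 10 min room-temperature incubation, gave viability. Cells: naive MV4-11 (500/well), treated 72 hr at 37 C, 5% CO2.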
# Potency is read from the fitted curve at half-maximal effect.
SMILES,viability (% of control),Potency
Cc1cccc(C)c1NC(=O)c1ccc(N)cc1,88.1%,–
CN1CCN(CC(=O)N2c3ccccc3C(=O)Nc3cccnc32)CC1,98.6% [at 4.97 µM],–
CCN(C(=O)c1ccccc1OC)c1cc2c(cc1N1CCNC[C@H]1C)n(C)c(=O)n2C,96.1%,–
COc1ccc(Cc2cnc(N)nc2N)cc1OC,113%,–
Cc1oc(=O)oc1COC(=O)[C@@H]1N2C(=O)[C@@H](NC(=O)[C@H](N)c3ccccc3)[C@H]2SC1(C)C,72.2%,–
COc1ccc(S(=O)(=O)N(CCO)c2ccccc2CN(C)C/C=C/c2ccc(Cl)cc2)cc1,–,4680 nM (active)
COc1cc(N2CCN(C)CC2)ccc1Nc1ncc2c(n1)N(C)c1ccccc1C(=O)N2C,–,934 nM (active)
O=C(NO)c1ccc(C2=Nc3ccccc3Oc3ccccc32)cc1,–,3320 nM (active)
CCCCNc1ncc2c(-c3ccc(F)cc3)nn(CC3CCC(N)CC3)c2n1 (stereo not drawn),–,8 nM (active)
Cc1[nH]c2ccccc2c1CCNCc1ccc(/C=C/C(=O)NO)cc1,–,29.5 nM (active)
CN1CCCN=C1/C=C/c1cccs1,76%,–
C=C1C[C@@]2(O)O[C@@]3(C[C@H]2C(C)C)[C@@H](C)CC[C@@H]13,67%,–
CC(C)NCC(O)c1cc(O)cc(O)c1 (stereo not drawn),71.6%,–
C[C@@H]1N=C(N)NC(N(C)C)=N1,–,inactive
NC(=O)c1ncn([C@@H]2O[C@H](CO)[C@@H](O)[C@H]2O)c1O,–,inactive
CNCc1ccccc1,89.6%,–
Cc1onc(-c2c(Cl)cccc2Cl)c1C(=O)Cl,75.5%,–
CN1C(=O)CC(C)(c2ccccc2)C1=O (stereo not drawn),92.3%,–
CN1CCCN(C(=O)c2cccc(-c3ccc(/C=C4/C(=O)Nc5ccc(Cl)cc54)o3)c2)CC1,–,417 nM (active)
O=C1OC(CN2CCOCC2)CN1/N=C/c1ccc([N+](=O)[O-])o1 (stereo not drawn),92.5%,–

SMILES,viability (% of control),Potency
C[C@@]12C(=O)OC(=O)[C@]1(C)C1CCC2O1,–,2660 nM (active)
CCOCCn1c(N2CCCN(C)CC2)nc2ccccc21,83.8%,–
CC[C@@H](C)Nc1cc(C(=O)NC2CC3CCC(C2)N3c2ccc(C(=O)C3CC3)cn2)c(C)cc1C(N)=O (stereo partly drawn),–,41.7 nM (active)
COc1cccc2c1C(=O)c1c(O)c3c(c(O)c1C2=O)C[C@@](O)(C(=O)CO)C[C@@H]3O[C@H]1C[C@H](N)[C@H](O)[C@H](C)O1,–,133 nM (active)
CC(C)NCC(O)COc1cccc2[nH]ccc12 (stereo not drawn),78.2%,–
CC(C)C[C@@H](N)C(=O)O,84%,–
COc1c(Nc2ncc(Cl)c(N[C@H]3[C@H](C(N)=O)[C@@H]4C=C[C@@H]3C4)n2)ccc2c1CCC(N1CCOCC1)CC2 (stereo partly drawn),–,130 nM (active)
C[C@@]12C(=O)OC(=O)[C@]1(C)[C@H]1CC[C@@H]2O1,–,2630 nM (active)
N#Cc1cc2cc(CN3CCC(Nc4ncnc5sc(CC(F)(F)F)cc45)CC3)c(O)cc2n1Cc1cn[nH]c1,–,742 nM (active)
CC(C)(C)c1ccc(C(=O)CCCN2CCC(OC(c3ccccc3)c3ccccc3)CC2)cc1,–,13300 nM (active)
COc1ccc(S(=O)(=O)Nc2cc(-c3csc(C#N)c3)ccc2C)cc1,–,83.3 nM (active)
CCCCC1(COC(=O)CCC(=O)O)C(=O)N(c2ccccc2)N(c2ccccc2)C1=O,87.6%,–
C[C@]12CCCN1CC1=NNC(=O)c3cc(F)cc4[nH]c2c1c34,–,2630 nM (active)
Cc1c(NC(C)C)c(=O)n(-c2ccccc2)n1C,71.1%,–
CC(C)Cc1ccc([C@@H](C)C(=O)NS(C)(=O)=O)cc1,95.4%,–
CCCCNc1ncc2c(-c3ccc(CN4CCN(C)CC4)cc3)cn(C3CCC(O)CC3)c2n1 (stereo not drawn),–,10.5 nM (active)
CC(=O)Nc1ccc(OC(=O)c2ccccc2OC(C)=O)cc1,71.6%,–
O=S(=O)(O)c1cc(I)c(O)c2ncccc12,–,15 nM (active)
CC(=O)N[C@H]1CSSC[C@@H](C(N)=O)NC(=O)[C@H](C(C)C)NC(=O)[C@H](C)NC(=O)[C@H](Cc2cnc[nH]2)NC1=O,83.7%,–

# Assay: Viability qHTS for spleen associated tyrosine kinase inhibitor (SYKi) drug resistant MV4-11 cells (AID 1963824); also: nearly all actives have a fitted effect of over 35% in size
# Settings: SYKi-resistant MV4-11 viability, CellTiter-Glo, 72 h; series mostly up to 45 µM; viability, % of control: at the top concentration
# In short: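 SYK-inhibitor-resistant MV4-11 AML cells were seeded at 500 per well onto compound and cultured 72 hours (37 °C, 5% CO2). CellTiter-Glo was then added, and after 10 min at room temperature, luminescence gave viability.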
SMILES,"viability, % of control",Potency
Cc1cccc(C)c1NC(=O)c1ccc(N)cc1,91.2%,–
CN1CCN(CC(=O)N2c3ccccc3C(=O)Nc3cccnc32)CC1,96.6% [at 4.97 µM],–
CCN(C(=O)c1ccccc1OC)c1cc2c(cc1N1CCNC[C@H]1C)n(C)c(=O)n2C,92.4%,–
COc1ccc(Cc2cnc(N)nc2N)cc1OC,107%,–
Cc1oc(=O)oc1COC(=O)[C@@H]1N2C(=O)[C@@H](NC(=O)[C@H](N)c3ccccc3)[C@H]2SC1(C)C,83.9%,–
COc1ccc(S(=O)(=O)N(CCO)c2ccccc2CN(C)C/C=C/c2ccc(Cl)cc2)cc1,–,4.68 µM (active)
COc1cc(N2CCN(C)CC2)ccc1Nc1ncc2c(n1)N(C)c1ccccc1C(=O)N2C,–,1.86 µM (active)
O=C(NO)c1ccc(C2=Nc3ccccc3Oc3ccccc32)cc1,–,2.95 µM (active)
CCCCNc1ncc2c(-c3ccc(F)cc3)nn(CC3CCC(N)CC3)c2n1 (stereo not drawn),–,0.0112 µM (active)
Cc1[nH]c2ccccc2c1CCNCc1ccc(/C=C/C(=O)NO)cc1,–,0.0263 µM (active)
CN1CCCN=C1/C=C/c1cccs1,81.1%,–
C=C1C[C@@]2(O)O[C@@]3(C[C@H]2C(C)C)[C@@H](C)CC[C@@H]13,83.2%,–
CC(C)NCC(O)c1cc(O)cc(O)c1 (stereo not drawn),82.4%,–
C[C@@H]1N=C(N)NC(N(C)C)=N1,–,inactive
NC(=O)c1ncn([C@@H]2O[C@H](CO)[C@@H](O)[C@H]2O)c1O,–,inactive
CNCc1ccccc1,89.5%,–
Cc1onc(-c2c(Cl)cccc2Cl)c1C(=O)Cl,65.9%,–
CN1C(=O)CC(C)(c2ccccc2)C1=O (stereo not drawn),107%,–
CN1CCCN(C(=O)c2cccc(-c3ccc(/C=C4/C(=O)Nc5ccc(Cl)cc54)o3)c2)CC1,–,0.662 µM (active)
O=C1OC(CN2CCOCC2)CN1/N=C/c1ccc([N+](=O)[O-])o1 (stereo not drawn),–,8.41 µM (active)

SMILES,"viability, % of control",Potency
C[C@@]12C(=O)OC(=O)[C@]1(C)C1CCC2O1,–,2.99 µM (active)
CCOCCn1c(N2CCCN(C)CC2)nc2ccccc21,89.7%,–
CC[C@@H](C)Nc1cc(C(=O)NC2CC3CCC(C2)N3c2ccc(C(=O)C3CC3)cn2)c(C)cc1C(N)=O (stereo partly drawn),–,0.0206 µM (active)
COc1cccc2c1C(=O)c1c(O)c3c(c(O)c1C2=O)C[C@@](O)(C(=O)CO)C[C@@H]3O[C@H]1C[C@H](N)[C@H](O)[C@H](C)O1,–,0.299 µM (active)
CC(C)NCC(O)COc1cccc2[nH]ccc12 (stereo not drawn),90.6%,–
CC(C)C[C@@H](N)C(=O)O,–,inactive
COc1c(Nc2ncc(Cl)c(N[C@H]3[C@H](C(N)=O)[C@@H]4C=C[C@@H]3C4)n2)ccc2c1CCC(N1CCOCC1)CC2 (stereo partly drawn),–,0.366 µM (active)
C[C@@]12C(=O)OC(=O)[C@]1(C)[C@H]1CC[C@@H]2O1,–,2.63 µM (active)
N#Cc1cc2cc(CN3CCC(Nc4ncnc5sc(CC(F)(F)F)cc45)CC3)c(O)cc2n1Cc1cn[nH]c1,–,1.32 µM (active)
CC(C)(C)c1ccc(C(=O)CCCN2CCC(OC(c3ccccc3)c3ccccc3)CC2)cc1,–,11.9 µM (active)
COc1ccc(S(=O)(=O)Nc2cc(-c3csc(C#N)c3)ccc2C)cc1,–,0.0934 µM (active)
CCCCC1(COC(=O)CCC(=O)O)C(=O)N(c2ccccc2)N(c2ccccc2)C1=O,83.9%,–
C[C@]12CCCN1CC1=NNC(=O)c3cc(F)cc4[nH]c2c1c34,–,6.61 µM (active)
Cc1c(NC(C)C)c(=O)n(-c2ccccc2)n1C,73.2%,–
CC(C)Cc1ccc([C@@H](C)C(=O)NS(C)(=O)=O)cc1,115%,–
CCCCNc1ncc2c(-c3ccc(CN4CCN(C)CC4)cc3)cn(C3CCC(O)CC3)c2n1 (stereo not drawn),–,11.6 nM (active) and 20.9 nM (active)
CC(=O)Nc1ccc(OC(=O)c2ccccc2OC(C)=O)cc1,81.5%,–
O=S(=O)(O)c1cc(I)c(O)c2ncccc12,79.4%,–
CC(=O)N[C@H]1CSSC[C@@H](C(N)=O)NC(=O)[C@H](C(C)C)NC(=O)[C@H](C)NC(=O)[C@H](Cc2cnc[nH]2)NC1=O,97.1%,–

# Source: PubChem BioAssay (NCATS)
